Records with an inconclusive call do not appear. The source made the active and inactive calls. The calls were made as follows: active = hit-call score of the fitted dose curve at least 0.9, where 1 is the maximum; inconclusive = response in the unintended direction; inactive = score below 0.9.
Molecular target: Oxysterols receptor LXR-beta (Homo sapiens) (UniProt P55055)
Test: ATG_LXRb_TRANS: Attagene TRANS-FACTORIAL HepG2 Assay for human Liver X Receptor beta (LXRb) (AID 2282981)
Details: HepG2 Attagene TRANS GAL4-LXRb reporter, mRNA
Experimental: ATG_TRANS is a cell-based, multiplexed-readout assay that uses HepG2, a human liver cell line, with measurements taken at 24 hours after chemical dosing in a 24-well plate.ATG_LXRb_TRANS is one of 30 assay component(s) measured or calculated from the ATG_TRANS assay. It is designed to make measurements of mRNA induction, a form of inducible reporter, as detected with fluorescence intensity signals by Reverse transcription polymerase chain reaction (RT-PCR) and Capillary electrophoresis technology.Data from the assay component ATG_LXRb_TRANS was analyzed into 1 assay endpoint. This assay endpoint, ATG_LXRb_TRANS, was analyzed in the positive analysis fitting direction relative to DMSO as the negative control and baseline of activity. Using a type of inducible reporter, measures of mRNA for gain-of-signal activity can be used to understand the reporter gene at the transcription factor-level as they relate to the gene NR1H2. Furthermore, this assay endpoint can be referred to as a primary readout, because this assay has produced multiple assay endpoints where this one serves a reporter gene function. To generalize the intended target to other relatable targets, this assay endpoint is annotated to the nuclear receptor intended target family, where the subfamily is non-steroidal.
Human liver HepG2 cells are transiently transfected with multiple reporter transcription units (MRTUs) in 6-well plates using FuGene 6 reagent (Roche; 3 ml FuGene/1 mg DNA). The MRTU constructs are regulated by a cis-regulating element (promoter). […] A major difference between the CIS and TRANS system is that in CIS activities of endogenous TFs are measured, whereas the TRANS assay evaluates changes in activities of exogenous, chimeric NR-Gal4 proteins. […] At the end of 24 hour incubation, total RNA was isolated using TriZol reagent (Invitrogen). The isolated RNA is then reverse-transcribed using oligo(dT) primer and Mo-MLV reverse transcriptase (Invitrogen) with DNAse I (Ambion) treatment for 30 min. The one-tenth of the produced cDNA was amplified by PCR using Taq DNA polymerase (Invitrogen) and two reporter sequence-specific primers. The PCR products were fluorescently labeled by primer extension with 6-arboxyfluorescein (6-FAM) 5'-labeled reporter sequence-specific primer (2 min at 95 C, 20 s at 68 C and 10 min at 72 C) and these products were digested with 5U of HpaI (New England Biolabs) for 2h at 37 C. The fragments were purified using Qiaquick PCR columns (Qiagen), analyzed on an ABI 3130xL genetic analyzer (Applied Biosystems) with peak positions identified by using a set of X-rhodamine (ROX)-labeled MapMarker1000 molecular weight standards (BioVentures). The raw capillary electrophoresis data was processed using Attagraph software (Attagene).

Chain of Oxysterols receptor LXR-beta (Homo sapiens) (P55055 whole entry, looked up): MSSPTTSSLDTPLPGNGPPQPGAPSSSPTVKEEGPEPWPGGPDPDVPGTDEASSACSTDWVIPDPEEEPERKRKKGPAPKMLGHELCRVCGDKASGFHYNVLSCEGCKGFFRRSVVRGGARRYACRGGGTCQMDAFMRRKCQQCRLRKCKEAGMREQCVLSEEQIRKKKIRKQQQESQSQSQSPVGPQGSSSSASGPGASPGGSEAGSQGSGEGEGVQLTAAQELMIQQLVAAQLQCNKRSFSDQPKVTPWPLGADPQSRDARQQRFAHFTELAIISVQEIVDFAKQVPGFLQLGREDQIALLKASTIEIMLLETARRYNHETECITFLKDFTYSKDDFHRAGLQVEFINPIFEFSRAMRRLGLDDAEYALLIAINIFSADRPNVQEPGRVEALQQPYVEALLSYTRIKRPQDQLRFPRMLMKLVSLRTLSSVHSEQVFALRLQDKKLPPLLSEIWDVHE

outcome, inactive:
CCCCCCCCC
CSc1nc(NC2CC2)nc(NC(C)(C)C)n1
CCCCCC(CO)CCC (stereo not given)
C/C=C(\C)C(=O)OCc1ccccc1
NC(N)=NC(=O)c1nc(Cl)c(N)nc1N
O=C(O)CCCCCCCC(=O)O
O=Nc1ccc(Nc2ccccc2)cc1
C=C(C)C(=O)O[C@H]1C[C@@H]2CC[C@@]1(C)C2(C)C
Nc1cc(N)cc(C(=O)O)c1
Cc1ccc(C(=O)c2cc(O)c(O)c([N+](=O)[O-])c2)cc1
CC(C)=CCCC(C)=CCCC(C)=CCO
CC1(C)[C@H](C(=O)OCc2cccc(Oc3ccccc3)c2)[C@@H]1C=C(Cl)Cl
Cc1ccc2ccccc2n1
CC1CCC(C(C)(C)O)CC1 (stereo not given)
O=C(O)CCCCCCCCCCC(=O)O
[Ca+2]
CC(C)=CCC[C@H](C)CC=O
CC1=CCC2C(C1)C2(C)C (stereo not given)
CC(C)(C#N)c1cc(Cn2cncn2)cc(C(C)(C)C#N)c1
CC(C#N)(CCC(=O)O)N=NC(C)(C#N)CCC(=O)O (stereo not given)
Cc1c(N(C)C)c(=O)n(-c2ccccc2)n1C
CCCCCCCCCCCCSC
Cc1ccc(Nc2ccc(O)c3c2C(=O)c2ccccc2C3=O)cc1
OC1C(O)C(O)C(O)C(O)C1O (stereo not given)
c1ccc2[nH]ccc2c1
CC(=O)Nc1ccc(CC(=O)O)cc1
CCCCCCOC(=O)CC
CC(=O)O[C@]1(C(C)=O)CC[C@H]2[C@@H]3C[C@H](C)C4=CC(=O)CC[C@]4(C)[C@H]3CC[C@@]21C
CC(c1cc2ccccc2s1)N(O)C(N)=O (stereo not given)
CN(C)CCCN
C=C(C)[C@@H]1CCC2=CC(=O)C[C@@H](C)[C@]2(C)C1
CC(=O)c1c(C)cc(C(C)(C)C)cc1C
CC(O)C(C)O (stereo not given)
O=C1C(c2[nH]c3ccc(S(=O)(=O)O)cc3c2O)=Nc2ccc(S(=O)(=O)O)cc21
CCCC[n+]1ccccc1
CCCCN
Sc1nc(S)nc(S)n1
CCCOCC(C)O (stereo not given)
C=COCCOCCOCCOC=C
CC(C)(CO)[N+](=O)[O-]

Reference: PubChem BioAssay (EPA / NIEHS)
